The values below come from PubChem BioAssay (Tox21).

Assay [1] can be described thus: qHTS assay for small molecules that induce genotoxicity in human embryonic kidney cells expressing luciferase-tagged ATAD5 (AID 651632). Further: on the % scale 0 is the no-effect control and ±100 the full control effect; nearly all actives have a fitted effect of over 15% in size. Summed up: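 Concentration-response screen for ATAD5 upregulation in HEK293T luciferase reporter cells; 16 hr treatment at 37C, then luminescence after 30 min with Amplite at room temperature.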
(In general: Quantitative high-throughput screening tests each substance at several concentrations.)

Assay [2] in a line: qHTS assay for small molecule agonists of the p53 signaling pathway - cell viability (AID 651633; calls by dose curve; further: nearly all actives have a fitted effect of over 30% in size; further: potency means the concentration at half of the fitted maximal effect). In short, it runs like this:
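p53RE-bla cells, seeded at 4,000 per well and rested 5 h at 37 C/5% CO2, received compounds in DMSO for 16 h at 37 C. CellTiter-Glo was then added, and luminescence was read after 30 min at room temperature to gauge cytotoxicity.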

Assay [3] is described as follows: qHTS assay for small molecules that induce genotoxicity in human embryonic kidney cells expressing luciferase-tagged ATAD5 - cell viability (AID 651634; calls by dose curve; further: nearly all actives have a fitted effect of over 25% in size; further: potency means the concentration at half of the fitted maximal effect). In short, it runs like this:
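15.5 hr compound or vehicle exposure of HEK293T cells expressing luciferase-tagged ATAD5 at 37C; live-cell protease activity is read by fluorescence after 30 min of CellTiter-Fluor.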

The nature of assay [4]: qHTS assay for small molecule disruptors of the mitochondrial membrane potential - cell viability (AID 720634; calls by dose curve; further: nearly all actives have a fitted effect of over 20% in size; further: potency means the concentration at half of the fitted maximal effect). Summed up:
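In this qHTS format, HepG2 cells plated overnight were pinned with compound, incubated 1 hr, and assayed for ATP luminescence with CellTiter-Glo after m-MPI dye addition.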

Assay [5] is described as follows: qHTS assay to test for compound auto fluorescence at 590 nm (red) in HepG2 cells (AID 720674). Further: on the % scale 0 is the no-effect control and ±100 the full control effect. In short, it runs like this: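 Compound auto-fluorescence is scored relative to Rose Bengal sodium, measured at 540/590 nm in live HepG2 cultures after 1 hr compound contact (37 C, 5% CO2).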
A short description of assay [6]: qHTS assay to test for compound auto fluorescence at 535 nm (green) in HepG2 cells (AID 720675). Further: on the % scale 0 is the no-effect control and ±100 the full control effect.
Assay [7] is described as follows: qHTS assay to test for compound auto fluorescence at 460 nm (blue) in HEK293 cells (AID 720678). Further: on the % scale 0 is the no-effect control and ±100 the full control effect. In short, it runs like this:
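HEK293 cells (2,000 per well, medium with 10% dialyzed FBS) attached for 4-5 hr at 37C, then received compound and stood overnight at 37C, 5% CO2. Blue fluorescence was read at Ex/Em 405/460 nm and expressed relative to triamterene.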

Assay [8] in a line: qHTS assay to test for compound auto fluorescence at 590 nm (red) in HEK293 cells (AID 720679). Further: on the % scale 0 is the no-effect control and ±100 the full control effect. In short, it runs like this: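 HEK293 cells (2,000/well, medium with 10% dialyzed FBS) attached for 4-5 hr at 37C, received 23 nL compound and were incubated overnight at 37C, 5% CO2. Red fluorescence was then read at 540/590nm Ex/Em, referenced to Rose Bengal sodium.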
Assay [9] in a line: qHTS assay to test for compound auto fluorescence at 460 nm (blue) in HEK293 cell free culture (AID 720681). Further: on the % scale 0 is the no-effect control and ±100 the full control effect. Summed up:
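Test compounds were pinned into cell-free culture medium (DMEM with 10% FBS) and fluorescence was read directly at Ex/Em 405/460 nm. Signals were expressed as fluorescence equivalents of triamterene, with DMSO vehicle as control.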

Assay [10] is described as follows: qHTS assay to test for compound auto fluorescence at 535 nm (green) in HEK293 cell free culture (AID 720682). Further: on the % scale 0 is the no-effect control and ±100 the full control effect. Summed up: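 Green-channel intensity (Ex/Em 485/535 nm) was recorded from compound-treated wells containing only DMEM with 10% FBS. Fluorescein provided the equivalency standard.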
A short description of assay [11]: qHTS assay to test for compound auto fluorescence at 590 nm (red) in HepG2 cell free culture (AID 720684). Further: on the % scale 0 is the no-effect control and ±100 the full control effect. Summed up: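 Ex 540 / Em 590 nm read of compound in cell-free MEM (10% FBS). Rose Bengal sodium reference.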
Assay [12] can be described thus: qHTS assay to test for compound auto fluorescence at 460 nm (blue) in HepG2 cell free culture (AID 720685). Further: on the % scale 0 is the no-effect control and ±100 the full control effect. Summed up: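 Cell-free plates of MEM plus 10% FBS received 23 nL compound or DMSO vehicle; blue-channel (405/460 nm) intensity scored against triamterene as reference fluorophore.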
A short description of assay [13]: qHTS assay to test for compound auto fluorescence at 535 nm (green) in HepG2 cell free culture (AID 720686). Further: on the % scale 0 is the no-effect control and ±100 the full control effect.
The nature of assay [14]: qHTS assay to test for compound auto fluorescence at 460 nm (blue) in HepG2 cells (AID 720687). Further: on the % scale 0 is the no-effect control and ±100 the full control effect. In short, it runs like this: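 Cells (2,000/well in MEM with 10% FBS) attached overnight at 37 C, then were exposed to compound or DMSO for 1 hr at 37 C, 5% CO2. Fluorescence read at Ex/Em 405/460 nm, expressed as triamterene-equivalent signal.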
Assay [15] can be described thus: qHTS assay to test for compound auto fluorescence at 590 nm (red) in HEK293 cell free culture (AID 720683). Further: on the % scale 0 is the no-effect control and ±100 the full control effect. Summed up:
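Tox21 10K library compounds were pinned into cell-free DMEM with 10% FBS and fluorescence was read at excitation 540 nm. Activity is expressed as Rose Bengal sodium equivalency.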

Assay [16] is described as follows: qHTS assay for small molecule disruptors of the mitochondrial membrane potential (AID 720635). Further: potency means the concentration at half of the fitted maximal effect. Summed up:
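HepG2 cells (2,000/well) attached overnight at 37C, then took compound for 1 hr at 37C, 5% CO2. Mito-MPS dye was added for 30 min; fluorescence was read at 490/535 nm (monomers) and 540/590 nm (aggregates).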

Assay [17] is described as follows: qHTS assay to test for compound auto fluorescence at 535 nm (green) in HEK293 cells (AID 720680). Further: on the % scale 0 is the no-effect control and ±100 the full control effect.
Assay [18] addresses Glucocorticoid receptor (Homo sapiens) (UniProt P04150). Description: qHTS assay to identify small molecule agonists of the glucocorticoid receptor (GR) signaling pathway (AID 720691; active means well fitted activation curve with a large enough effect in the signal ratio in the repeat runs, not every such curve was filed as active; the % refers to the signal ratio; further: on the % scale 0 is the no-effect control and ±100 the full control effect). The conditions noted are these: GR-bla HeLa, beta-lactamase reporter ratio, 18 h; activation: at 62.4 µM (top of the series). Summed up:
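Measures GR pathway activation through a GRE-beta-lactamase reporter stably integrated in HeLa cells, with 18 h compound treatment at 37 C and fluorescence detection using a FRET substrate.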

Assay [19] has the same target. The experiment in a line: qHTS assay to identify small molecule antagonists of the glucocorticoid receptor (GR) signaling pathway (AID 720692; active means well fitted inhibition curve with a large enough effect in the signal ratio in the repeat runs, not every such curve was filed as active; the % refers to the signal ratio; further: potency means the concentration at half of the fitted maximal effect). Summed up: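 Tox21 10K library screened in concentration-response for blockade of dexamethasone (5 nM final)-induced GRE-bla reporter activity in HeLa cells; 18 h treatment, fluorescence read.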

Structures are written as SMILES. Values without a mark were called inactive. Inconclusive results are not listed. Activity calls are given as the source filed them. Unless noted, the call rests on the fitted dose curve; in most records, active means well fitted curve in the direction sought with a large enough effect in the repeat runs; inconclusive means weak or mixed curves; inactive means no such curve, though single readings can be large; an effect the other way counts as inactive or inconclusive.

Chain of Glucocorticoid receptor (Homo sapiens) (P04150 whole entry, looked up): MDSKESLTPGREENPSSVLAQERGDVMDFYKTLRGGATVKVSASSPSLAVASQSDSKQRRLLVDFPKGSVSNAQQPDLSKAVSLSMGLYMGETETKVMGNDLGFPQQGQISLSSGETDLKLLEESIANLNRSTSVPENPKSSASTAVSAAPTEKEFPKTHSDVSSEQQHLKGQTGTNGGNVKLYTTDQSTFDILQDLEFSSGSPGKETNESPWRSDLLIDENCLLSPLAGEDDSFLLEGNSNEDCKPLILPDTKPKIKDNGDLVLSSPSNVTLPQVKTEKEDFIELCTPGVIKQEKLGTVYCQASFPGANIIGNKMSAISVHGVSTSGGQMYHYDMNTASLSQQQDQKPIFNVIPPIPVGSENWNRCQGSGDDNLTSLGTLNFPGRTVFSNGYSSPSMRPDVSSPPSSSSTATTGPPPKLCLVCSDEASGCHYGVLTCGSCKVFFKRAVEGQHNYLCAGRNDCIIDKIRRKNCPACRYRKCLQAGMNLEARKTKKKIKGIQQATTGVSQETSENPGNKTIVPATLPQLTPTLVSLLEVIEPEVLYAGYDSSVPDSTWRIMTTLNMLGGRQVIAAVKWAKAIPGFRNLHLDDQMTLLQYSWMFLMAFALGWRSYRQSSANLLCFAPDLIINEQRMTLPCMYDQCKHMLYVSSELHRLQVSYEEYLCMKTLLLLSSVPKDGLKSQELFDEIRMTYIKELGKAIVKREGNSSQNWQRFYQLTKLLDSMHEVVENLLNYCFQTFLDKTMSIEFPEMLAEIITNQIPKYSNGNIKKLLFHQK

Consider `Cc1cccc(C)c1NC(=O)CN1CCN(CCCC(c2ccc(F)cc2)c2ccc(F)cc2)CC1`, for which the Potency entry in assay [1], in assay [2], in assay [3] and in [4] was “inactive” each time. The fluorescence, relative to Rose Bengal in assay [5] is -0.479% [at 18.6 µM]. In addition, the fluorescence, % of fluorescein control was 0.0022% [at 18.6 µM] in assay [6] and 0.0052% [at 18.6 µM] in assay [13]. Moreover, the fluorescence, % of triamterene in assay [7] is 0.0374% [at 18.6 µM]. The fluorescence, % of fluorescent control in assay [8] is 0.0665% [at 18.6 µM]; in [9], -0.178% [at 18.6 µM]; in assay [12], -0.0263% [at 18.6 µM]; in assay [14] it was -0.0418% [at 18.6 µM]. The activity change in assay [10] was 0.0074% [at 18.6 µM, hits give high values]. Moreover, the fluorescence, % of Rose Bengal in assay [11] is -0.0617% [at 18.6 µM].
In the case of `O=C1NCN(c2ccccc2)C12CCN(CCCC(c1ccc(F)cc1)c1ccc(F)cc1)CC2`, the Potency result in assay [1], in [5], in [6], in [7], in assay [8] and in assay [9] was “inactive” in each case. For the same compound, the Potency result in assay [10], in [15], in assay [11], in assay [12], in [13] and in [14] was “inactive” throughout. Besides, the results for the Potency in assay [2], in assay [3] and in [4] were 26.6 µM (active), 26.6 µM (active) and 21.1 µM (active), respectively.
Consider `Brc1ccccc1-c1ccccc1`, for which the Potency entry in [1], in assay [2], in assay [3], in assay [5], in assay [6] and in [7] was “inactive” in each case. The Potency result in assay [8], in assay [17], in assay [9], in [10], in assay [15] and in assay [11] was “inactive” each time. For the same compound, the Potency entry in assay [12], in [13], in assay [14] and in [18] was “inactive” each time. In assay [16], the Potency was 51.6 µM (active).
Consider `CCCCCCC(C)Nc1ccc(Nc2ccccc2)cc1` (centres undefined), for which the Potency result in assay [1], in assay [3], in assay [5], in assay [6], in [7] and in assay [8] was “inactive” each time. The Potency entry in assay [17], in [9], in assay [10], in assay [15], in [11] and in assay [12] was “inactive” throughout. Also, the Potency entry in assay [13] and in assay [14] was “inactive” in each case. Besides, the Potency in [2] is 54.5 µM (active); in assay [16] it was 30.6 µM (active); in assay [19], 43.6 µM (active).
Regarding `CCCCCCCCCCCCCOP(=O)(O)O`, the Potency result in assay [1], in assay [3], in [4], in [5], in assay [6] and in [7] was “inactive” in each case. Moreover, the Potency result in [8], in assay [9], in assay [10], in assay [11], in assay [12] and in assay [13] was “inactive” each time. Moreover, the Potency entry in [14], in assay [18] and in assay [19] was “inactive” in each case. Also, in [2], the Potency is 48.6 µM (active).
`Oc1ccc(-c2ccccc2)c(Cl)c1`: the Potency result in [1], in [3], in assay [5], in [6], in assay [7] and in [8] was “inactive” each time. Further, the Potency entry in [17], in [9], in [10], in assay [15], in assay [12] and in assay [13] was “inactive” in each case. Moreover, the Potency result in assay [14], in assay [18] and in [19] was “inactive” each time. For the same compound, the Potency in assay [2] was 61.1 µM (active).
With `CCN=C1C=CC(=C(c2ccc(N(CC)CC)cc2)c2ccc(N(CC)CC)cc2)c2ccccc21`, the Potency result in assay [1], in [5], in assay [6], in assay [7], in assay [8] and in [17] was “inactive” in each case. In addition, the Potency entry in assay [9], in assay [10], in assay [13] and in assay [14] was “inactive” in each case. Also, the Potency was 30.5 µM (active) in assay [2], 34.2 µM (active) in assay [3] and 0.0076 µM (active) in [16].
`CN(C)CCOC(c1ccccc1)c1ccccc1` (tested in a mixture with another compound): the Potency result in [1], in assay [2], in assay [3], in [4], in assay [5] and in [6] was “inactive” throughout. For the same compound, the Potency result in assay [7], in assay [8], in [9], in assay [10], in [15] and in [11] was “inactive” in each case. For the same compound, the Potency result in assay [12], in assay [13], in assay [14] and in assay [18] was “inactive” in each case.
